“And” between values parts separate entries of the source, which are not always exact repeats. Equal values may be shown once. Compounds without any hit were thinned out: in the full panel of roughly 83,000, 20% have a hit.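 How to read the values: 0–100, growth inhibition (40 = 60% inhibited); 0, no net growth; -100 to 0, cell death (-40 = 40% of starting cells died; -100 = all dead).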 Values without a mark were called inactive. The source made the active and inactive calls. How the source made its calls: active means growth percent below 10; inactive means the rest.
What follows are compounds tested on MDA-MB-468 breast (assay: NCI-60 one-dose screen, 48 h (100 = growth as untreated, 0 = no growth, -100 = all killed)). Settings: 10 µM unless noted.

Row | Structure (SMILES) | growth
1 | CSc1nc(N)n2nccc2n1 | 114%
2 | O=C(CSc1nc2ccccc2c(=O)n1-c1ccccc1)N/N=C/c1ccc(Oc2ccc(Br)cc2)cc1 | 65.1%
3 | CCCCCCOc1ccc(/C=N/Nc2cc(C)nc3ccc(Br)cc23)cc1 | -78.6% (active)
4 | COc1ccc(-c2cc(/C=C/C(=O)c3cc(OC)c(OC)c(OC)c3)[nH]n2)cc1OC | -63.8% (active)
5 | CCOC(=O)c1c2c(c(C)n1Cc1ccc(OC)cc1)-c1nc(N)ncc1CC2 | 107%
6 | C=CC(=O)NC(=O)Nc1ccccc1Cl | 30.4%
7 | CN(C)CCn1c(=O)c2ccccc2n2nc3ccccc3c12 | 105%
8 | O=C1/C(=C\c2ccccc2)CN(C(=O)c2ccccc2)C/C1=C\c1ccccc1 | -48.6% (active)
9 | CCN(CC)CCN1C(=O)c2c(c3c4ccccc4[nH]c3c3[nH]c4ccccc4c23)C1=O | 89.2%
10 | Cc1onc(-c2ccccc2Cl)c1C(=O)N[C@@H]1C(=O)N2[C@@H]1SC(C)(C)[C@@H]2C(=O)O | 109%
11 | O=C1c2c(c3c4ccccc4[nH]c3c3ccc4ccccc4c23)C(=O)N1CCN1CCOCC1 | 58.6%
12 | Cc1ccc(NCc2cn(-c3ccc(C(=O)O)cc3)nc2-c2ccc(C(=O)O)cc2)cc1 | 120%
13 | O=C1[C@@H]2Cc3c([nH]c4ccccc34)[C@@H](c3ccc(Cl)cc3)N2C(=O)CN1C1CCN(Cc2ccccc2)CC1 | 49.5%
14 | CCCC/C(=C\c1ccc(O)c(O)c1)C(=O)NC(Cc1ccccc1)C(=O)C(=O)NCCc1ccc(OC)cc1 (configuration not stated) | 93.2%
15 | COc1ccc(-c2cc(-c3cccnc3)nc3sc4c(=O)n(-c5ccc(C)cc5)cnc4c23)cc1OC | 93.7%
16 | COC(=O)CCOc1ccccc1 | 80%
17 | O=C(COc1ccc(/C=C2\SC(=O)NC2=O)cc1)Nc1ccc(C(=O)/C=C/c2cc3ccccc3nc2Cl)cc1 | 20.6%
18 | C1CCC([PH+](C2CCCCC2)C2CCCCC2[PH+](C2CCCCC2)C2CCCCC2)CC1.[Au].[CH-]1CCCCC1C1CCCC[N-]1 (configuration not stated) | -33.9% (active)
19 | COc1cc(C(=O)n2nc(NCCCc3ccccc3)c3cc(N)ccc32)cc(OC)c1OC | 91.4%

Row | Structure (SMILES) | growth
20 | CCN(CC)CCCCCCCCNc1c2ccc(Cl)cc2nc2ccc(OC)cc12 | -93.2% (active)
21 | COc1ccccc1-n1cnc(N)c1C(=O)c1cc(OC)c(OC)c(OC)c1 | 39.3%
22 | CCN(C(C)=O)c1ccc([N+](=O)[O-])cc1 | 103%
23 | S=C(NCc1ccccc1)N1CCC(CCCC2CCN(C(=S)NCc3ccccc3)CC2)CC1 | 69.1%
24 | CC1=CCC2C1CC=C(C)C(CC[C@H]1[C@@](C)(O)CCC3OC(C)(C)[C@H](OC(=O)c4ccccc4)CC[C@@]31C)C2(C)C (some centres not stated) | 64.8%
25 | CC[C@@H](C)[C@H](NC(=O)Cn1cc(CNC(=O)[C@@H](NC(=O)OCc2ccccc2)C(C)C)nn1)C(=O)O | 98.5%
26 | NS(=O)(=O)c1ccc(Nc2nc(N/N=C/c3c[nH]c4ccccc34)nc(Nc3ccccc3)n2)cc1 | 52.7%
27 | CCN(CC)c1ccc(CNc2cc(C)nc3ccc(OC)cc23)cc1 | 2.98% (active)
28 | CCOC(=O)c1c(Nc2ccccc2)nn2c(N)c(C#N)c(-c3ccc(Cl)cc3)nc12 | 76.8%
29 | CCS(=O)(=O)CCCl | 101%
30 | Nc1nc(-c2ccccc2Br)nn1-c1nc2ccccc2s1 | 103%
31 | CC(=O)C1=C(C)NC(NNc2ccccc2)=NC1c1ccc([N+](=O)[O-])cc1 (configuration not stated) | 92.3%
32 | Cc1ccc(CSc2nc(-c3ccc(Cl)cc3)c(C#N)c(N3CCOCC3)n2)cc1 | 84%
33 | CC(C)Cc1ccc(C(C)C(=O)NCc2ccc(Cn3c(=O)sn(-c4ccc(Cl)cc4)c3=O)cc2)cc1 (configuration not stated) | 54.4%
34 | O=C(O)C(CCc1ccccc1)NCc1ccccc1 (configuration not stated) | 108%
35 | COc1cc(-c2cc(/C=C/C(C)=O)[nH]n2)cc(OC)c1OC | 54.5%
36 | O=C(Nc1ccc(-n2cc(-c3ccncc3)c(-c3ccc(Cl)c(O)c3)n2)cc1)c1cc(C(F)(F)F)cc(C(F)(F)F)c1 | 71.9%
37 | CCN(CC)CCCC(C)Nc1cnc(C(=O)Nc2cc(F)cc3cccnc23)cn1 (configuration not stated) | 6.24% (active) and -66.3% (active)

— PubChem BioAssay (NCI)
